The nature of assay [1]: qHTS assay to identify small molecule antagonists of the glucocorticoid receptor (GR) signaling pathway - cell viability counter screen (AID 720693). Further: nearly all actives have a fitted effect of over 55% in size. Further: potency means the concentration at half of the fitted maximal effect.
The nature of assay [2]: qHTS assay for identifying genotoxic compounds that show differential cytotoxicity against isogenic chicken DT40 cell lines with known DNA damage response pathways - wild type cell line (AID 743012). Further: nearly all actives have a fitted effect of over 60% in size. Further: potency means the concentration at half of the fitted maximal effect. In a few lines: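 Parental DNA repair-proficient DT40 cells, 300 per well, were pre-incubated ~0.5 h at 37 C/5% CO2, pin-dosed with compounds in DMSO, then incubated 40 h. Viability was read as CellTiter-Glo luminescence after 30 min at room temperature.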

Assay [3] in a line: qHTS assay for identifying genotoxic compounds that show differential cytotoxicity against isogenic chicken DT40 cell lines with known DNA damage response pathways - Rev3 mutant cell line (AID 743014). Further: nearly all actives have a fitted effect of over 55% in size. Further: potency means the concentration at half of the fitted maximal effect. A general note: qHTS replaces the single test concentration by a dilution series.
Assay [4] in a line: qHTS assay for identifying genotoxic compounds that show differential cytotoxicity against isogenic chicken DT40 cell lines with known DNA damage response pathways - Rad54/Ku70 mutant cell line (AID 743015). Further: nearly all actives have a fitted effect of over 60% in size. Further: potency means the concentration at half of the fitted maximal effect.
The nature of assay [5]: qHTS assay to identify small molecule antagonists of the thyroid receptor (TR) signaling pathway - cell viability counter screen (AID 743064). Further: nearly all actives have a fitted effect of over 50% in size. Further: potency means the concentration at half of the fitted maximal effect. Summed up:
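Viability of T3-stimulated (1 nM final) GH3.TRE-Luc cells is measured by CellTiter-Fluor fluorescence after 23.5 h compound exposure at 37 °C plus 30 min reagent incubation.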

Assay [6] can be described thus: qHTS assay to identify small molecule antagonists of the thyroid receptor (TR) signaling pathway (AID 743065). Further: nearly all actives have a fitted effect of over 55% in size. Further: potency means the concentration at half of the fitted maximal effect. Summed up:
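GH3.TRE-Luc rat pituitary cells (two TREs driving luciferase) were dosed with compound, then stimulated with 1 nM T3 (final) for 23.5 h at 37 C. ONE-Glo luminescence was the read-out, with CellTiter-Fluor fluorescence as the cytotoxicity counter-screen.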

The test system of assay [7] is thyroid hormone receptor (rat, GH3 cells). The experiment in a line: qHTS assay to identify small molecule agonists of the thyroid receptor (TR) signaling pathway (AID 743066; calls by dose curve).
Assay [8] deals with Estrogen receptor (Homo sapiens) (UniProt P03372). In words: qHTS assay to identify small molecule antagonists of the estrogen receptor alpha (ER-alpha) signaling pathway (AID 743069; active means well fitted curve in the direction sought with a large enough effect in the signal ratio in the repeat runs, not every such curve was filed as active; the % refers to the signal ratio; further: potency means the concentration at half of the fitted maximal effect). Summed up:
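Reporter cells (ER-alpha-bla, HEK293 background) are conditioned overnight in stripped-serum medium (2% charcoal-stripped FBS). Compound and 17beta-estradiol exposure runs 18 hr at 37C, 5% CO2.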

Assay [9] is described as follows: qHTS assay to identify small molecule antagonists of the estrogen receptor alpha (ER-alpha) signaling pathway - cell viability counter screen (AID 743074; calls by dose curve;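 further: HEK293 cells carrying ER-alpha-UAS-bla reporter stimulated with 17beta-estradiol; nearly all actives have a fitted effect of over 45% in size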; further: potency means the concentration at half of the fitted maximal effect).
Assay [10] concerns the target Estrogen receptor (Homo sapiens) (UniProt P03372). The experiment in a line: qHTS assay to identify small molecule agonists of the estrogen receptor alpha (ER-alpha) signaling pathway (AID 743075; calls by dose curve).
For assay [11] the target is unchanged. In words: qHTS assay to identify small molecule agonists of the estrogen receptor alpha (ER-alpha) signaling pathway using the BG1 cell line (AID 743079). Further: nearly all actives have a fitted effect of over 20% in size.
The nature of assay [12]: qHTS assay to identify small molecule antagonists of the estrogen receptor alpha (ER-alpha) signaling pathway using the BG1 cell line (AID 743080; calls by dose curve;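 further: BG1 cells stimulated with 17beta-estradiol alongside compound; nearly all actives have a fitted effect of over 25% in size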; further: potency means the concentration at half of the fitted maximal effect). Summed up:
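Seeding, 24 h rest, compound transfer from DMSO, 17beta-estradiol addition, 21.5 h incubation, CellTiter-Fluor (30 min, 37 C), then ONE-Glo (30 min, room temperature): this sequence was run on BG1-Luc-4E2 reporter cells.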

Assay [13] can be described thus: qHTS assay to identify small molecule antagonists of the estrogen receptor alpha (ER-alpha) signaling pathway using the BG1 cell line - cell viability counter screen (AID 743081).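 Further: compound given together with 17beta-estradiol as the ER stimulus; nearly all actives have a fitted effect of over 45% in size.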 Further: potency means the concentration at half of the fitted maximal effect.
Assay [14] addresses Androgen receptor (Homo sapiens) (UniProt P10275). In words: qHTS assay to identify small molecule antagonists of the androgen receptor (AR) signaling pathway (AID 743035; active means well fitted inhibition curve with a large enough effect in the signal ratio in the repeat runs, not every such curve was filed as active; the % refers to the signal ratio). Summed up:
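HEK293 cells stably carrying a UAS-driven beta-lactamase reporter (AR-UAS-bla GripTite) were plated for 4 h at 37C, then given compound and the agonist R1881 and incubated 16 h. Reporter activity was read by LiveBLAzer B/G FRET fluorescence after 2 h at room temperature.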

Assay [15] has the same target. The experiment in a line: qHTS assay to identify small molecule agonists of the androgen receptor (AR) signaling pathway (AID 743036; active means well fitted activation curve with a large enough effect in the signal ratio in the repeat runs, with a control signal flat, not every such curve was filed as active; the % refers to the signal ratio; further: potency means the concentration at half of the fitted maximal effect). In a few lines: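 Screening used 2,000 AR-bla HEK293 cells per well, treated 16 h at 37C with test compounds in DMSO alongside positive and DMSO-only controls; beta-lactamase activity was then read by LiveBLAzer B/G FRET fluorescence after 2 h at room temperature.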

The target is the same in assay [16]. In words: qHTS assay to identify small molecule agonists of the androgen receptor (AR) signaling pathway using the MDA cell line (AID 743040; further: potency means the concentration at half of the fitted maximal effect; nearly all actives have a fitted effect of over 20% in size). Summed up:
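Human breast carcinoma MDA-kb2 reporter cells (MMTV-luc, AR/GR elements) were treated for 16 h at 37C in 0% CO2 following a 5 h settling period. Signal was quantified by ONE-Glo luminescence.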

Assay [17] is described as follows: qHTS assay to identify small molecule antagonists of the androgen receptor (AR) signaling pathway using the MDA cell line - cell viability counter screen (AID 743041; further: nearly all actives have a fitted effect of over 45% in size; further: potency means the concentration at half of the fitted maximal effect). Summed up: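 Same-well cytotoxicity was assessed by CellTiter-Fluor in MDA-kb2 AR-luc cells after 16 h of compound treatment under R1881 agonism.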
In assay [18] the target is Androgen receptor (Homo sapiens) (UniProt P10275). In words: qHTS assay to identify small molecule antagonists of the androgen receptor (AR) signaling pathway using the MDA cell line (AID 743042; further: nearly all actives have a fitted effect of over 55% in size). Summed up:
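MDA-kb2 breast carcinoma cells carrying MMTV-luciferase (AR/GR responsive) were co-treated with compounds and the agonist R1881 for 16 h at 37C. Inhibition read as ONE-Glo luminescence; CellTiter-Fluor fluorescence measured in parallel for cytotoxicity.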

The next assay addresses Aromatase (Homo sapiens) (UniProt P11511). In words: qHTS assay to identify aromatase inhibitors (AID 743083). Further: nearly all actives have a fitted effect of over 55% in size. Further: potency means the concentration at half of the fitted maximal effect.
A short description of assay [19]: qHTS assay to identify small molecule antagonists of the androgen receptor (AR) signaling pathway - cell viability counter screen (AID 743033; further: nearly all actives have a fitted effect of over 45% in size).

We go through 14 compounds from PubChem BioAssay (Tox21).

Where “and” joins values, the source holds several entries; their conditions need not be identical. Equal values may be shown once. Results filed as inconclusive are left out. Calls of active or inactive are those of the source. Unless noted, the call rests on the fitted dose curve; in most records, active means well fitted curve in the direction sought with a large enough effect in the repeat runs; inconclusive means weak or mixed curves; inactive means no such curve, though single readings can be large; an effect the other way counts as inactive or inconclusive.

Estrogen receptor (Homo sapiens), sequence (P03372 whole entry, looked up): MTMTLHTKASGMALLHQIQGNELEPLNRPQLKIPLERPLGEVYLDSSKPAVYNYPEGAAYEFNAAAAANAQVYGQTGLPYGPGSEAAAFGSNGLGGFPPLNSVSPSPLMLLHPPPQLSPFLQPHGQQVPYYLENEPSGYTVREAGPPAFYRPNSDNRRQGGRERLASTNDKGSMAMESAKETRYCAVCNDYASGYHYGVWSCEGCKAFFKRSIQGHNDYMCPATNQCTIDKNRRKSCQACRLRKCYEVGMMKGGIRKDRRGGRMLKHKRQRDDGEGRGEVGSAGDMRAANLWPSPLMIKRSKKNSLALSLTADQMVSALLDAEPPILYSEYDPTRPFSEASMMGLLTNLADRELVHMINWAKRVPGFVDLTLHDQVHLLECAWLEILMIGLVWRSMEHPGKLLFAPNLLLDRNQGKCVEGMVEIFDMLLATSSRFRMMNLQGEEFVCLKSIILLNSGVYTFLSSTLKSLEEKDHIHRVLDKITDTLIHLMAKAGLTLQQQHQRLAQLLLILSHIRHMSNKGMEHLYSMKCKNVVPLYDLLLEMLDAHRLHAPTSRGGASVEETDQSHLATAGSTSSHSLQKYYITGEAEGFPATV
Aromatase (Homo sapiens), sequence (P11511 whole entry, looked up): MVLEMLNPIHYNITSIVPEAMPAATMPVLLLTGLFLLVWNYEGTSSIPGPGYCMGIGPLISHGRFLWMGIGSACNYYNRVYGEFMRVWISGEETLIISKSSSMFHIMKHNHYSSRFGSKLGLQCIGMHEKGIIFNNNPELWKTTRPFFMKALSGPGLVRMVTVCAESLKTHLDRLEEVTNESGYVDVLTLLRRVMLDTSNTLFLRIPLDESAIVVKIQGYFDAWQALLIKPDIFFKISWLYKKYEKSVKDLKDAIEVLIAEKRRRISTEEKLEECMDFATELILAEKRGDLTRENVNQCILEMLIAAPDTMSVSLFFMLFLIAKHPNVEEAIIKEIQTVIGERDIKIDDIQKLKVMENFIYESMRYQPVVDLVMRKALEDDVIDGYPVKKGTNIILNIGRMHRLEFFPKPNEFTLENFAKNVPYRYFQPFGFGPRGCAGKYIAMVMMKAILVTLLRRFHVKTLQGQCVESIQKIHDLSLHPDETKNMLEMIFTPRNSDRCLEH
Androgen receptor (Homo sapiens), sequence (P10275 whole entry, looked up): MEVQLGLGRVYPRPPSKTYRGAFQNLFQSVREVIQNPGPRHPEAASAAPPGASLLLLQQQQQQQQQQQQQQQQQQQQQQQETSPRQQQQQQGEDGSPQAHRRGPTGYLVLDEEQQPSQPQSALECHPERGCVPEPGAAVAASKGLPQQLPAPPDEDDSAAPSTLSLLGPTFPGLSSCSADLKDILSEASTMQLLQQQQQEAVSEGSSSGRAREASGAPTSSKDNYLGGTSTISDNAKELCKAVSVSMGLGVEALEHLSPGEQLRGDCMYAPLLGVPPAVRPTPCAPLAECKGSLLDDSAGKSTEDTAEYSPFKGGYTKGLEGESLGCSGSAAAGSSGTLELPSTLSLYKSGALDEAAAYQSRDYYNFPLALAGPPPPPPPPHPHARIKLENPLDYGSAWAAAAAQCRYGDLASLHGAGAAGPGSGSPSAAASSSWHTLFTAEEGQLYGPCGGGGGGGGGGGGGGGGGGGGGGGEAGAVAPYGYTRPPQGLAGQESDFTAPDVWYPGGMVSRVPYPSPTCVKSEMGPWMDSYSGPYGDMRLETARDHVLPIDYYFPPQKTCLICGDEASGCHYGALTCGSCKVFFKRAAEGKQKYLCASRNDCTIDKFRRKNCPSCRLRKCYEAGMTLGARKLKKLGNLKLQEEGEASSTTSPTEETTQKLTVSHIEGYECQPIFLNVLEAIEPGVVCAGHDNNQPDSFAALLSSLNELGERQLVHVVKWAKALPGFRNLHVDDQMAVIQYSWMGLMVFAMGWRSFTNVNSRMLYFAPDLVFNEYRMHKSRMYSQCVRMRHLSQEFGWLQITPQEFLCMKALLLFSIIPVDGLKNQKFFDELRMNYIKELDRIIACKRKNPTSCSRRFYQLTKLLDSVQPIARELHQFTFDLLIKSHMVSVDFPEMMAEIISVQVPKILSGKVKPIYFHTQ

Take `CC(C)OC(=O)C(O)(c1ccc(Cl)cc1)c1ccc(Cl)cc1`: the Potency result in assay [1], in [9], in [10], in assay [11], in assay [12] and in [13] was “inactive” throughout. Also, the Potency was 8.63 µM (active) in assay [2]; 6.86 µM (active) in [3]; 7.7 µM (active) in assay [4]; 61.1 µM (active) in assay [5]; 61.1 µM (active) in assay [6]; 38.9 µM [inhibitor] (active) in assay [8]. Further, the call in [7] was inactive.

For the compound `FC(Cl)(Cl)Cl`, the Potency entry in assay [1], in assay [2], in assay [3], in [4], in assay [14] and in assay [17] was “inactive” throughout. The Potency entry (in assay [18]; in assay [5]; in [6]; in assay [9]; in assay [13]; with Aromatase (Homo sapiens)) was “inactive” each time. Further, the Potency in assay [15] was 12.3 µM (active); in assay [16] it was 1.36 µM (active). Further, the call in assay [7] was inactive.

`O=C/C(Cl)=C(/Cl)C(=O)O`: the Potency result in assay [1], in assay [17], in assay [10], in [11], in assay [12] and in assay [13] was “inactive” in each case. In addition, the Potency was 17.2 µM (active) in assay [2]; 19.3 µM (active) and 15.4 µM (active) in assay [3]; 21.7 µM (active) in assay [4]; 68.6 µM (active) in assay [6]. Besides, in [7], the call was inactive.

With `Clc1ccc(-c2ccc(Cl)c(Cl)c2Cl)c(Cl)c1Cl`, the Potency result in assay [1], in assay [2], in assay [3], in assay [4], in assay [17] and in assay [5] was “inactive” each time. For the same compound, the Potency entry in assay [6], in assay [9], in assay [10], in assay [11], in assay [12] and in assay [13] was “inactive” throughout. Further, the Potency entry in the assay with Aromatase (Homo sapiens) was “inactive”. Also, the compound was called inactive in [7].

For the compound `CCCCCCCCCC[N+](C)(C)CCCCCCCCCC`, the Potency was 24.5 µM (active) in assay [1]; 668 nM (active) and 433 nM (active) in [2]; 841 nM (active) and 433 nM (active) in [3]; 1.06 µM (active) and 344 nM (active) in [4]; 24.8 µM (active) and 30.6 µM (active) in assay [17]; 5.96 µM (active) and 12.2 µM (active) in [5]. Further, the Potency in assay [6] was 5.96 µM (active) and 9.69 µM (active); in assay [9], 10.7 µM (active) and 38.9 µM (active); in assay [12] it was 33.5 µM (active); in the assay with Aromatase (Homo sapiens), 13.3 µM (active) and 24.3 µM (active). The Potency result in [10] and in assay [13] was “inactive” each time.

Turning to `O=C(NC(=O)c1c(F)cccc1F)Nc1cc(Cl)c(OC(F)(F)C(F)F)c(Cl)c1`, the Potency result in [1], in [2], in assay [3], in assay [17], in assay [18] and in [5] was “inactive” each time. The Potency result (in assay [6]; in [8]; in assay [9]; in assay [10]; in [13]; with Aromatase (Homo sapiens)) was “inactive” in each case. The Potency in assay [4] is 21.7 µM (active). In addition, the outcome in assay [7] was inactive.

Consider `BrC(Br)C(Br)(Br)Br`, for which the Potency entry in assay [1], in assay [2], in [3], in [4], in [17] and in assay [9] was “inactive” each time. The Potency result in assay [10], in assay [11] and in [13] was “inactive” throughout. The Potency is 24.5 µM (active) in assay [5], 19.4 µM (active) in [6] and 61.5 µM (active) with Aromatase (Homo sapiens). In addition, the compound was classed as inactive in assay [7].

For `CC(=O)OC1(c2ccccc2)CCN(CCc2ccccc2)CC1`, the Potency entry (in assay [1]; in [9]; in [13]; with Aromatase (Homo sapiens)) was “inactive” in each case. Further, the Potency in assay [2] is 4.43 µM (active); in [3], 4.43 µM (active); in assay [4], 4.43 µM (active); in assay [5] it was 31.4 µM (active); in [6], 55.8 µM (active). Also, the compound was called inactive in assay [7].

Regarding `O=C1NCN(c2ccccc2)C12CCN(CC1COc3ccccc3O1)CC2` (stereo not given), the Potency result in assay [1], in [3], in assay [19], in [17], in [8] and in [9] was “inactive” in each case. Besides, the Potency entry (in assay [10]; in assay [12]; in assay [13]; with Aromatase (Homo sapiens)) was “inactive” each time. The Potency in assay [2] was 23.7 µM (active). The call in assay [7] was inactive.

As to `Clc1ccc(CO/N=C(\Cn2ccnc2)c2ccc(Cl)cc2Cl)c(Cl)c1`, the Potency result in assay [1], in [19], in [17] and in [13] was “inactive” throughout. The Potency in assay [2] was 13.3 µM (active); in [3], 26.6 µM (active); in assay [4] it was 21.1 µM (active); in [12] it was 11.9 µM (active); in the assay with Aromatase (Homo sapiens), 2.66 µM (active).

With `CC(C)[C@H](C(=O)OC(C#N)c1cccc(Oc2ccccc2)c1)c1ccc(OC(F)F)cc1` (stereo not given in full), the Potency entry in assay [1], in [17], in assay [5], in assay [9] and in assay [13] was “inactive” each time. Also, the Potency in assay [2] was 24.3 µM (active); in [3], 34.4 µM (active); in assay [4] it was 27.3 µM (active); in assay [6] it was 54.5 µM (active). Moreover, the compound was classed as inactive in assay [7].

Regarding `CC(C)CC(C)Nc1ccc(Nc2ccccc2)cc1` (stereo not given), the Potency in assay [1] is 48.2 µM (active); in assay [2], 26.8 µM (active); in assay [3], 16.9 µM (active); in assay [4], 15.1 µM (active); in [5], 42.5 µM (active); in assay [6] it was 30.1 µM (active). Moreover, the Potency was 48.2 µM (active) in assay [9], 53.5 µM (active) in assay [13] and 53.5 µM (active) with Aromatase (Homo sapiens). Moreover, the result in assay [7] was inactive. For the same compound, the Potency result in assay [10] was “inactive”.

`CC(C)CC(C)N` (stereo not given): the Potency result in [1], in assay [2], in [3], in assay [4], in [17] and in assay [5] was “inactive” each time. Also, the Potency entry in [6], in [8], in assay [9], in [10], in assay [11] and in assay [12] was “inactive” throughout. The Potency entry (in assay [13]; with Aromatase (Homo sapiens)) was “inactive” each time. Further, the result in assay [7] was inactive.

As to `Fc1ccc(Oc2ccnc3cc(Cl)cc(Cl)c23)cc1`, the Potency result in assay [1], in assay [19], in assay [9], in assay [10], in [11] and in assay [13] was “inactive” in each case. Moreover, the Potency result in the assay with Aromatase (Homo sapiens) was “inactive”. Moreover, the Potency in [2] is 61.1 µM (active); in assay [3] it was 68.6 µM (active); in assay [4], 61.1 µM (active); in assay [6], 68.6 µM (active).
